# Screening data (PubChem)
# Rows were chosen to be rich in hits. Some 19% of all compounds tested hit in one or more screens of this group.
# KB-V1 MDR tox: kills drug-selected multidrug resistant KB-V1 cells | KB-V1 MDR cells viability, CellTiter-Glo, 72 h | Potency, µM (doses to about 46.1 µM), hits mostly cytotoxic | 400,000 tested, 3.4% active; note: nearly all actives have a fitted effect of over 60% in size
#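 Cytotoxicity via CellTiter-Glo luminescence after 72 h compound exposure at 37 degrees C. Cells: drug-selected KB-V1 line, DMEM phenol-red free plus 10% FBS. Compounds tested at multiple concentrations; normalized data fitted to concentration-effect curves.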
# TDP1 cell CPT: growth inhibition of DT40 Tdp1-/-;hTDP1 cells with camptothecin (screen for TDP1 inhibitors). 420,000 tested, 12% active. chicken DT40 Tdp1-/-;hTDP1 cells + 20 nM CPT, ATP luminescence, 48 h. AID 686979. Potency, µM (doses to about 46.2 µM), for inactives: at the highest dose activity change, negative = growth inhibition, actives largely listed as inhibitors; note: nearly all actives have a fitted effect of over 55% in size
#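 Chicken DT40 Tdp1-/- cells complemented with human TDP1, 400 cells/well, exposed to compounds plus 20 nM camptothecin for at least 48 h at 37 C; viability read as ATP content by CellTiter-Glo luminescence.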
# HT1080 IDH1KD tx: HT-1080 IDH1 knockdown cell toxicity (counter line); Potency, µM (top dose mostly 46.1 µM), without a hit: at the highest dose activity, negative = toxicity, actives largely listed as cytotoxic; HT-1080 IDH1 knockdown viability, ATP luminescence, 48 h; 360,000 tested, 2% active;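 note: 0% = DMSO wells and -100% = cell-free medium wells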
#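 In this qHTS, HT-1080 cells depleted of IDH1 are exposed for 48 h at 37 °C to compound titrations. Toxicity is scored from CellTiter-Glo luminescence, with DMSO as full viability and medium alone as none.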
# HT1080-NT tox: kills 2HG-producing HT-1080-NT fibrosarcoma cells; HT-1080-NT fibrosarcoma viability, CellTiter-Glo ATP luminescence, 48 h; Potency, µM (titrated, usually from 46.1 µM), inactives show top-dose activity, negative = less viability, actives largely listed as cytotoxic; 360,000 tested, 1.6% active; AID 686970;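 note: NT is the 2HG producing partner of a matched IDH1 knockdown line; 0% = DMSO-treated cells and -100% = media-only wells without cells; nearly all actives have a fitted effect of over 55% in size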
#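 A 48-hour cytotoxicity screen used HT-1080-NT cells plated 2 hours before compound delivery. ATP-based CellTiter-Glo luminescence measured viability, normalized to DMSO and no-cell controls.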
# KB-3-1 tox: kills parental KB-3-1 adenocarcinoma cells; KB-3-1 viability, CellTiter-Glo ATP luminescence, 72 h; 400,000 tested, 1.4% active; AID 1347075; Potency, µM (highest dose often 46.1 µM), hits mostly cytotoxic; note: nearly all actives have a fitted effect of over 60% in size
#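 Luminescent ATP read-out (CellTiter-Glo) measures survival of drug-naive KB-3-1 cells after 72 h compound exposure at 37 °C. Titration series was screened from lowest to highest concentration, with DMSO vehicle plates as background controls.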
# DT40 TDP1 no CPT: qHTS for Inhibitors of human tyrosyl-DNA phosphodiesterase 1 (TDP1): qHTS in cells in absence of CPT | Potency, µM (series often up to 46.2 µM), for the others: at the highest dose activity change, negative = growth inhibition, actives largely listed as inhibitors | 420,000 tested, 15% active | DT40 Tdp1-/- hTDP1 cells, no CPT, ATP luminescence, 48 h | AID 686978, 2013; note: nearly all actives have a fitted effect of over 55% in size
#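 Chicken DT40 Tdp1-/- cells complemented with human TDP1, screened without camptothecin (DMSO vehicle only), 400 cells/well. Compounds pin-transferred, cells incubated at 37 °C for at least 48 hr. Growth read as ATP-dependent luminescence (CellTiter-Glo, 30 min at RT).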
# An asterisk follows results filed as active; i = inactive; ? = inconclusive; · = no result shown; [ ] = remark or other dose. Calls come from the whole dose curve; as a rule, active = well fitted curve in the direction sought with a large enough effect; inconclusive = small, poorly fitted or top-dose-only effect, or another doubt; inactive = no such curve, though single readings can be large; an effect the other way counts as inactive or inconclusive. Unless noted, % is set by controls: 0 for no effect and ±100 for the full control effect; potency is the fitted concentration of half-maximal effect.
SMILES,KB-V1 MDR tox,TDP1 cell CPT,HT1080 IDH1KD tx,HT1080-NT tox,KB-3-1 tox,DT40 TDP1 no CPT
Cc1ccc(NS(=O)(=O)c2ccc3c(c2)n(C)c(=O)n3C)cc1C,i,16.4µM*,-14.1%,-26.2%,i,20.6µM*
O=C(NCc1ccco1)c1ccc2sc([C@@H]3O[C@H](CO)[C@H](O)[C@H](O)[C@H]3O)nc2c1,i,-17.6%,14.6%,9.8%,i,-6.7%
COc1ccc(Br)cc1CNC(=O)Cn1nc(C)n2c(cc3cc(F)ccc32)c1=O,i,?,·,·,i,?
Cc1occc1C(=O)Nc1nnc(C(F)(F)F)s1,i,-18.2%,7.7%,-20.9%,i,-23.2%
COC(=O)c1c(C(=O)c2ccc(Br)cc2)n(C)c2ccccc12,20.6µM*,?,-10.6%,-1.2%,?,?
O=C(COC(=O)c1ccc(F)cc1F)Nc1cccc(S(=O)(=O)N2CCOCC2)c1,i,?,0.7%,-8.5%,i,-5.7%
CC1(C(=O)Nc2ccc3c(c2)OCCO3)CSCC(=O)N1CCc1ccccc1F (stereo not drawn),i,-37.5%,-13.4%,-10.3%,i,-26.8%
CCOC(=O)N1CCN(C(=O)CSc2ccc3nnc(-c4cccnc4)n3n2)CC1,i,?,15.0%,-7.7%,i,18.4µM*
O=C(C1CCC(CNS(=O)(=O)c2cccc3nsnc23)CC1)N1CCN(c2ccccn2)CC1 (stereo not drawn),18.4µM*,?,-11.0%,-17.1%,i,23.1µM*
Cc1cccc(Cn2c(=O)n(CC3CCC(C(=O)NC(C)C)CC3)c(=O)c3sccc32)c1 (stereo not drawn),i,1.5%,·,·,i,3.7%
CC(C)OCCCNC(=O)c1ccc(-n2c(-c3ccccc3)cc3c2CCCC3)cc1,·,?,·,·,·,16.4µM*
COc1ccc(/C=C/C(=O)Nc2ccc3nc(N4CCC(C)CC4)cc(C)c3c2)cc1OC,·,4.11µM*,·,·,·,4.61µM*
COc1cc(C2c3c(oc4ccc(C)cc4c3=O)C(=O)N2Cc2ccccc2)ccc1O (stereo not drawn),i,0.0%,·,·,i,-0.4%
COc1ccc(OC)c(CNC(=O)Nc2cn(CC(C)C)c(=O)c3ccccc23)c1,i,?,·,·,i,?
Cc1ccc2c(c1)sc1nc(-c3cc4cc(Cl)ccc4oc3=O)cn12,·,14.4%,·,·,·,-11.9%
Cc1ccc(CN2C(=O)CCC2(C)c2nnnn2-c2c(C)cccc2C)cc1 (stereo not drawn),?,18.4µM*,-15.7%,5.9%,i,16.4µM*
S=C(NCCCN(Cc1ccc(Cl)cc1)c1ccc(Br)cn1)NCc1ccc2nc[nH]c2c1,i,?,·,·,i,?
COc1ccc(Cl)cc1NC(=O)C(=O)NCc1ccc(Cl)cc1,?,-19.4%,·,·,i,-27.2%
Cc1ccc(CN2C(=O)C[C@@H](NC(=O)OCC3c4ccccc4-c4ccccc43)C/C=C\C2c2ccc(C)cc2)cc1 (stereo partly drawn),i,?,-7.9%,-1.8%,i,?
C#CCSc1nc(=O)c2cccnc2n1-c1ccc(C)cc1,i,5.17µM*,-2.1%,-3.2%,i,5.8µM*
CCOc1ccccc1C(=O)NCC(=O)Nc1ccc2c(c1)OCO2,?,-20.1%,-1.6%,-28.1%,i,-7.3%
COc1ccc(C)cc1NS(=O)(=O)c1ccc2c(c1)[C@H]1C=CC[C@H]1[C@@H](c1cccc(Cl)c1)N2,i,13µM*,·,·,i,20.6µM*
N=c1c(C(=O)NCCN2CCOCC2)cc2c(=O)n3ccccc3nc2n1CCCN1CCOCC1,i,-4.1%,8.9%,7.1%,i,10.2%
CCCNC(=O)Cn1c(=O)cnc2ccccc21,?,-3.6%,16.7%,24.6%,i,-21.6%
CNCCCOc1ccc(Cl)cc1C(C)(C)C,?,?,23.1µM*,?,?,16.4µM*
SMILES,KB-V1 MDR tox,TDP1 cell CPT,HT1080 IDH1KD tx,HT1080-NT tox,KB-3-1 tox,DT40 TDP1 no CPT
CC1(C(=O)NCc2ccccc2)CSCC(=O)N1Cc1cccs1 (stereo not drawn),?,?,8.1%,17.9%,i,?
CCOC(=O)C1(C)CCN1C(=O)c1ccc(C(=O)OC)cc1 (stereo not drawn),?,?,20.6%,15.0%,i,-24.5%
CCc1ccc(C2c3c(-c4cc(C)ccc4O)n[nH]c3C(=O)N2CCO)cc1 (stereo not drawn),i,?,·,·,i,?
C=CC[C@H](c1ccc(F)cc1)N(CC(C)C)S(=O)(=O)C=C,i,?,·,·,?,11.2µM*
COC(=O)[C@]1(C)CCC[C@@]2(C)C3CC[C@@]4(C)C[C@]3(CCC21)CC(=O)N4Cc1ccc(OC)cc1 (stereo partly drawn),i,11.6µM*,-12.4%,-15.4%,?,6.51µM*
Cc1ccc(C)c(S(=O)(=O)c2cnc(SCC(=O)Nc3ccc(F)cc3F)[nH]c2=O)c1,i,·,·,·,i,·
O=C1/C(=C/c2ccccc2Cl)SC(=S)N1CCC(=O)N1CCCCC1CCO (stereo not drawn),i,16.4µM*,-5.5%,-4.6%,i,10.3µM*
CCC(C)(C)NC(=O)/C=C/c1ccc(OC)c(S(=O)(=O)N2CCOCC2)c1,i,-23.7%,7.0%,10.6%,i,?
CCOc1ccc(C(=O)Nc2cc(C)ccn2)cc1,13µM*,7.31µM*,11.6µM*,?,?,23.1µM*
CSc1ccc(N2CCN(CCCNC(=O)Nc3ccccc3F)CC2)cc1,?,?,-1.3%,6.7%,i,?
Cc1cc(N2CCOCC2)nc2ccc(NC(=O)CCC(=O)N3CCCC(C)C3)cc12 (stereo not drawn),i,-4.5%,-0.6%,-12.4%,i,-27.9%
C(#Cc1ccc(C#CCN2CCOCC2)cc1)CN1CCOCC1,18.4µM*,-13.8%,2.0%,-5.1%,i,2.4%
Cn1c(=O)[nH]c(=O)c2c1nc(N1CCN(c3ccccc3)CC1)n2CCSc1ncccn1,i,?,0.0%,0.0%,i,10.3µM*
NC(=O)C1(NC2CCCCC2)CCN(Cc2ccccc2)CC1,i,-7.0%,-9.8%,-1.5%,?,-11.1%
COc1cccc(C2C(C(=O)Nc3ccccc3)=C(C)N=c3s/c(=C/c4ccc(OCC(=O)O)cc4)c(=O)n32)c1 (stereo not drawn),i,4.7%,12.0%,3.0%,i,-19.0%
COCCSc1ccccc1C(=O)Nc1cc(C)ccn1,i,?,-0.8%,0.9%,i,23.1µM*
Cc1ccc(OCC(=O)N/N=C/c2cccc3cccnc23)cc1,i,23.1µM*,?,-21.8%,i,25.9µM*
C[C@@H](NC(=O)c1coc(=O)c(Br)c1)c1ccccc1,?,0.461µM*,8.2µM*,9.2µM*,11.6µM*,0.731µM*
Cc1ccc(Cn2c(=O)c3cccnc3n(Cc3ccc(C)cc3)c2=O)cc1,i,-26.7%,·,·,i,-18.8%
CC(O)[C@@H]1NC(=O)[C@H](CCCCN)NC(=O)[C@@H](Cc2c[nH]c3ccccc23)NC(=O)[C@H](Cc2ccccc2)NC(=O)[C@@H](NC(=O)[C@H](N)Cc2ccccc2)CSSC[C@@H](C(=O)N[C@H](CO)[C@@H](C)O)NC1=O (stereo partly drawn),·,-13.3%,·,·,·,-7.8%
O=C(c1ccc(F)cc1)N1CCN(c2ccc([N+](=O)[O-])c(N3CCCCC3)c2)CC1,?,?,-0.6%,4.2%,i,23.1µM*
